VP16 counter – inhibits Gal4-VP16 luciferase reporter, ROR gamma counter-screen | Drosophila S2 Gal4-VP16 UAS-luciferase, luminescence, 20 h | Potency, µM (top dose mostly 53.6 µM), for inactives: top-dose activity, negative = inhibition, hits mostly inhibitors | hit rate 3.5% among 310,000;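 note: Gal4-VP16 expression switched on by copper sulfate through the metallothionein promoter; nearly all actives have a fitted effect of over 50% in size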
RORg inh – ROR gamma (mouse) transcription inhibition; Potency, µM (top dose mostly 53.6 µM), for inactives: top-dose activity change, negative = inhibition, most hits filed as inhibitors; hit rate 5.4% among 310,000; P51450; Drosophila S2 Gal4-RORgamma UAS-luciferase reporter, 20 h; note: nearly all actives have a fitted effect of over 60% in size
Target sequence (P51450 whole entry, looked up, the tested form may be a part): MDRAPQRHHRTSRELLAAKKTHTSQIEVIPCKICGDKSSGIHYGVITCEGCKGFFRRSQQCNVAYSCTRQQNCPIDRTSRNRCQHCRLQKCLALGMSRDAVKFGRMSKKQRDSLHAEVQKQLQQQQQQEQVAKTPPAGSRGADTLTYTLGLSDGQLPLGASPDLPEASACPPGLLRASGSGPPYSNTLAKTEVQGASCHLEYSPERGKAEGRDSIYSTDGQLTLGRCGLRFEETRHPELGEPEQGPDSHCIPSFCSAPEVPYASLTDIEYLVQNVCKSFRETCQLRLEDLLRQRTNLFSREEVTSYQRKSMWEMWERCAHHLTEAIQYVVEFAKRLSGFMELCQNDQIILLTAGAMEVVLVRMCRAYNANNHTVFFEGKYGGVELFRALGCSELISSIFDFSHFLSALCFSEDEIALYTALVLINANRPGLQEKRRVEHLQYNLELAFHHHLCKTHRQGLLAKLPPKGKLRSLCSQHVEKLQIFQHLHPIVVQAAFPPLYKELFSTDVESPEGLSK
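Drosophila Schneider cells stably carrying a metallothionein-driven Gal4 DBD–ROR gamma fusion and a UAS-Photinus luciferase reporter were exposed to compound for 1 hr, then induced with copper sulfate (700 uM final) for 20 hr at ambient temperature before luminescence reading.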
Sfp inh – Sfp phosphopantetheinyl transferase inhibition; Biochemical Sfp PPTase activity, qHTS; Potency, µM, without a hit: largest response in the series, negative = inhibition, most hits filed as inhibitors; hit rate 3.5% among 310,000; AID 1490;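 note: the enzyme is Sfp with the accession as filed and its product quenches rhodamine fluorescence; 0% = enzyme reaction without inhibitor and -100% = no enzyme wells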
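Reaction rates are the 30-min fluorescence difference (ex 525, em 598 nm) in wells containing 15 nM Sfp, 5 uM rhodamine-CoA and 12.5 uM BHQ-2-YbbR at pH 7.6 with 10 mM MgCl2.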
PLK1 PBD block – inhibitors of human PLK1 polo-box domain binding. hit rate 2.8% among 360,000. Potency, µM, inactives show max response, negative = inhibition, usual class: inhibitors. Plk1 PBD binding of FITC phosphopeptide, fluorescence polarization. P53350; note: series mostly up to about 57 µM; nearly all actives have a fitted effect of over 65% in size
ALDH1A1 block – blocks purified human ALDH1A1 activity; P00352; Purified ALDH1A1, NADH fluorescence, propionaldehyde substrate; Potency, µM (titrated, usually from 75.3 µM), for inactives: at the top dose activity, negative = inhibition, actives largely listed as inhibitors; hit rate 7.3% among 220,000; AID 1030; active = well fitted inhibition curve with a large enough effect, not every such curve was filed as active; inconclusive = small, poorly fitted or top-dose-only effect, or another doubt; inactive = no such curve, though single readings can be large or run the other way;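 note: plate controls were no enzyme wells and a reference inhibitor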
Numbers without * were called inactive; ? = inconclusive; / = not tested or not shown; ! = a repeat was not active; [ ] = another dose, or the depositor's remark. An excerpt weighted towards active compounds, which were near 12% of everything screened. Unless noted, calls come from the whole dose curve; as a rule, active = well fitted curve in the direction sought with a large enough effect; inconclusive = small, poorly fitted or top-dose-only effect, or another doubt; inactive = no such curve, though single readings can be large; an effect the other way counts as inactive or inconclusive. Unless noted, % is set by controls: 0 for no effect and ±100 for the full control effect; potency is the fitted concentration of half-maximal effect.

SMILES	VP16 counter	RORg inh	Sfp inh	PLK1 PBD block	ALDH1A1 block
O=C(Nc1ccccc1)N1CCC2(CC1)CCN(C(=O)c1ccco1)CC2	?	17%	10%	/	-5%
CN=CC1=C(O)c2ccccc2C1=O	-6%	15%	25%	-1%	-1%
Cc1[nH]c(=S)[nH]c(=O)c1Cc1ccccc1	-4%	-10%	-1%	-5%	-1%
COc1cc(-c2ccc(N=Nc3ccc4c(S(=O)(=O)O)cc(S(=O)(=O)O)c(N)c4c3O)c(OC)c2)ccc1N=Nc1ccc2c(S(=O)(=O)O)cc(S(=O)(=O)O)c(N)c2c1O	?	?	4µM*	/	?
CCN1C(=O)[C@H]2[C@@H](c3ccc(C(F)(F)F)cc3)N[C@]3(CCCN(Cc4ccco4)C3=O)[C@H]2C1=O	/	/	/	-7%	/
CCN(CC)S(=O)(=O)c1ccc(C(=O)Nc2nnc(-c3ccco3)o2)cc1	1.3µM*	0.56µM*	21%	-7%	3%
C=CCOc1c(CNc2ccc3[nH]c(=O)[nH]c3c2)cccc1OC	7%	-9%	4%	27µM*	-2%
CCCN1C(=O)/C(=C/c2ccc(C)s2)NC1=S	10µM*	5.6µM*	7%	-15%	8.9µM*
COc1ccc(-c2nn(C)c3sc(C(=O)NCc4ccco4)cc23)cc1OC	-4%	-15%	-19%	27µM*	?
O=C(C[n+]1cn(C(F)F)c2ccccc21)c1ccc(Br)cc1	-6%	5%	-14%	?	8.9µM*
O=C1C=C(c2ccccc2)C(c2ccccc2)C1 (centres undefined)	/	/	/	1%	/
O=C(N/N=C/c1cccs1)c1cncc(Br)c1	2µM*	1µM*	5%	-5%	-9%
O=C(NC(=S)NN1CCCCC1c1cccnc1)c1ccc(Br)cc1 (centres undefined)	1.4µM*	1.1µM*	-11%	?	?
Cc1csc(N)n1	-4%	3%	?	-24%	-7%
CC1CN(C(=O)CCc2cc(C(C)(C)C)c(O)c(C(C)(C)C)c2)CC(C)O1 (centres undefined)	5%	-11%	6%	1%	/
O=C1NCC(Nc2ccc(Br)cc2)C(=O)N1 (centres undefined)	/	/	/	-4%	/
Cc1ccc2[nH]c(=O)c(C(c3nnnn3C3CCCC3)N3CCCc4ccccc43)cc2c1 (centres undefined)	11%	?	8.9µM*	-4%	14µM*
O=C(O)c1ccc(-c2nc3ccccc3s2)o1	1%	1%	-13%	-23%	/
CCn1ncc(Br)c1C(=O)Nc1c(C)nn(Cc2c(F)c(F)c(F)c(F)c2F)c1C	19%	-7%	0%	-7%	/
COCCNC(=O)CN(C(=O)CCC(=O)Nc1ccccn1)c1ccc(C)cc1C	-7%	-2%	-1%	-1%	/
CCCCOc1ccc(C(O)(CCC)CCN2CCOCC2)cc1 (centres undefined)	-18%	?	14%	-2%	5.6µM*
CCC1=C2CC[C@H]3C(=O)N(CC(=O)OC)C(=O)[C@H]3[C@H]2[C@@]2(C)C(=NCCc3c[nH]c4ccccc34)OC(=O)N2C1=O	5%	-8%	17%	/	-4%
CC(C)C1=CC2=CC[C@@H]3[C@@](C)(C(=O)O)CCC[C@]3(C)C2CC1 (some centres undefined)	-17%	0%	-5%	/	?
CCCNC(=S)N1CCC(NC(=O)C2CCCCC2)CC1	1%	6%	7%	24µM*	25%
O=C1C=C(c2cccs2)CC(c2cccs2)C1n1cnc([N+](=O)[O-])c1 (centres undefined)	1%	-16%	0%	-15%	28µM*
SMILES	VP16 counter	RORg inh	Sfp inh	PLK1 PBD block	ALDH1A1 block
O=C(N/N=C/c1ccoc1)c1cc(Br)ccc1O	4µM*	3.5µM*	6%	-14%	/
O=C(N[C@H](CO)[C@H](O)c1ccc([N+](=O)[O-])cc1)C(Cl)Cl	4%	4%	4%	-4%	14µM*!
CCCC[C@]12Cc3cc(OC)c(OC)cc3C(O1)C1=C(O2)C(=O)c2ccccc2C1=O	1%[10 µM]	-19%[10 µM]	-24%	/	/
O=S(=O)(c1ccc(Cl)c(Cl)c1)c1snnc1-c1ccccc1	?	20µM*	-2%	-31%	-6%
O=C(C[C@@H](C(=O)O)N1CCOCC1)c1ccccc1	/	/	/	/	6%[13.5 µM]
COc1ccc(NC(=O)/C(Cl)=C(/Cl)S(=O)(=O)Cc2ccc(C)cc2)cn1	3.2µM*	4.5µM*	-3%	21µM*	2.5µM*
Nc1nnc(SCC(=O)NNC(=O)c2ccccc2F)s1	/	/	/	-3%	/
O=C(O)/C=C/C(=O)Nc1ccc(OCc2ccccc2)cc1	4%	3%	7%	-8%	/
O=C(Nc1ccc(F)cc1)C(c1ccnc2ccccc12)N1CCN(c2cccc(C(F)(F)F)n2)CC1 (centres undefined)	/	/	/	7%	/
COc1ncc2nc(C)c(=O)n(Cc3cccs3)c2n1	-7%	16%	-8%	/	-11%
CN(C)C(CNc1ncnc2sccc12)c1ccccc1 (centres undefined)	3%	10%	11%	-7%	2%
Cc1ccc(S(=O)(=O)N=Nc2c(O)[nH]c3ccccc23)cc1	7%	-10%	1%	-9%	?
CCOC(=O)CN1C(=O)C2(OCCCO2)c2ccccc21	-2%	2%	12%	-11%	8.9µM*
CC(/C=C/c1ccc(N(C)C)cc1)=N/N=C1/NC(=O)CC(C(=O)Nc2ccc(Cl)cc2)S1 (centres undefined)	8.9µM*	2.5µM*	5%	0%	25µM*
O=C(CSc1ccccc1F)NCCCN1CCCC1=O	/	/	/	-11%	/
COc1ccc(/C=N/Nc2cc(C)nc(-n3nc(C)cc3C)n2)c(OC)c1	0.28µM*	0.2µM*	-20%	1%	1%
CCCCn1nnnc1C(c1cc2ccccc2o1)N(CCN(C)C)Cc1ccccc1 (centres undefined)	/	/	/	1%	/
CN(C)c1ccc(CNC(=O)C2CCN(S(=O)(=O)c3ccc4c(c3)CCC(=O)N4)CC2)cc1	18%	-20%	-13%	0%	18µM*
O=C(N/N=C/c1ccccc1O)c1cccc(C(F)(F)F)c1	2µM*	1µM*	21%	2%	6%
O=c1c(-c2ccc(F)cc2)nc2cnc(N3CCNCC3)nc2n1Cc1ccc(F)cc1	?	14µM*	?	/	?
CCCCCOc1ccc(/C=c2\sc3nc(=O)c(-c4ccccc4)nn3c2=O)cc1OC	-4%	2%	-7%	0%	11µM*
O=C1c2ccccc2NC(c2ccc(-c3ccc(Br)cc3)o2)N1O (centres undefined)	?	7.1µM*	-3%	-9%	1%
CCOC(=O)[C@]12CCC=C1N(CCC1=CCCCC1)C(=O)[C@H](CC(=O)NCc1cccs1)C2	/	/	/	-16%	/
CCN1C(=O)[C@H]2[C@@H](c3ccc(OC)cc3)N[C@]3(CCCN(CC4CCCCC4)C3=O)[C@H]2C1=O	/	/	/	-4%	/
CCc1nnc(NCC(=O)N2CCc3ccccc32)s1	6%	-19%	-28%	24µM*	25µM*
CCOc1ccc(NC(=O)COC(=O)C23CC4CC(CC(C4)C2)C3)c([N+](=O)[O-])c1	-15%	-9%	9%	-5%	-6%
S=c1ncc2[nH]c(=S)[nH]c2[nH]1	/	/	/	1.7µM*	/
Oc1ccc(Br)cc1/C=N/n1c(COc2ccccc2)n[nH]c1=S	?	10µM*	?	?	/

Screening results: PubChem, National Center for Advancing Translational Sciences (NCATS)
